MITF inh = inhibitors of MITF, primary screen, MITF inhibitor project, cell-based, luminescence | TRPM1 promoter luciferase, 24 h | inhibition, % (concentration not given with the values) | 0.28% of 37,000 active | AID 2240, 2010; in the data active = inhibition above about 85%; inconclusive = no clear call, values can overlap the other calls; inactive = below about 68%;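 note: human melanocyte line stably carrying TRPM1 promoter luciferase reporter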
BJeLR viability = BJeLR cell viability loss, primary screen, luminescence, CellTiterGlo ATP. 0.64% of 30,000 active. BJeLR fibroblasts viability, 48 h; HRASV12, hTERT and SV40 LT/ST transformed. AID 2275, 2010. viability loss activity score, % (no concentration beside the values); in the data active = viability loss activity score above about 50%; inconclusive = no clear call, values can overlap the other calls; inactive = below about 35%;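 note: higher score means fewer live cells and less ATP luminescence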
YB-1 expr inh = inhibitors of YB-1 gene expression, primary screen, cell-based, fluorescence. U2OS, qRT-PCR YB-1 vs CDIP delta delta Cp, 16 h; hits give high values; zero = DMSO, each unit about twofold. delta delta Cp (YB-1 minus CDIP) (no concentration beside the values). 0.37% of 30,000 active;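 active = delta delta Cp rounded down to an integer at or above 3, about 3 SD of DMSO wells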;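 note: higher means less YB-1 transcript or more CDIP transcript relative to DMSO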
Shh pathway inh = Hedgehog pathway signaling inhibitors, primary screen, luminescence, Shh-LIGHT2 cells, Gli-luciferase | Shh-LIGHT2 Gli-luciferase reporter, 30 h | inhibition, % (no concentration beside the values) | 2.1% of 22,000 active | AID 2313, 2010;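 active = mean inhibition across valid replicates above about 65%, limit read from the data; inconclusive = mean under the limit, yet half or more replicates past it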;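 note: pathway switched on by Shh-conditioned medium diluted 1 in 25 in low serum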
* = called active by the depositor; u = inconclusive; x = not tested or not shown. The entries come from a sample that favours hits as a whole.

SMILES	MITF inh	BJeLR viability	YB-1 expr inh	Shh pathway inh
C[C@@H]1CN([C@@H](C)CO)C(=O)CCCn2nncc2CO[C@@H]1CN(C)Cc1ccccc1C(F)(F)F	x	x	-0.282	x
C=C1C(=O)O[C@@H]2C3O[C@]3(C)CC/C=C(/C)CC[C@@H]12 (stereo partly specified)	68.4	7.4	-0.0157	67.5*
COc1ccc(CNC(=O)Nc2ncc([N+](=O)[O-])s2)cc1	87.4*	10.0	-0.43	49.4
C=C1C(=O)O[C@H]2C1CCC(C)=C1C(=O)C=C(C)[C@@]12O (stereo partly specified)	10.2	-4.2	0.177	6.5
CCOc1ccc(C(C)=O)cc1CSc1nc(C)cc(=O)[nH]1	-7.8	x	x	x
Cc1cc(C(=O)Nc2cccc3c2O[C@@H](CN(C)Cc2ccc(Oc4ccccc4)cc2)[C@H](C)CN([C@H](C)CO)C3=O)n(C)n1	42.1	2.6	-0.21	69.2*
CC(C)(C)OC(=O)NC1(/C=N/NC(=O)c2ccccc2O)CCCC1	x	x	-0.105	x
CC(C)(C)c1cc(O)c(C(C)(C)C)cc1O	25.0	3.6	0.355	90.3*
Cc1cc(C(=O)Nc2cccc3c2O[C@H](CN(C)Cc2ccc(Oc4ccccc4)cc2)[C@@H](C)CN([C@@H](C)CO)C3=O)n(C)n1	45.0	-3.8	-0.246	76.6*
O=C(NCCc1ccccc1)N1c2ccccc2Sc2ccccc21	43.4	-0.5	-0.278	91.9*
COc1ccc(NC(=O)Nc2cccc3c2O[C@@H](CN(C)S(=O)(=O)c2ccc(Cl)cc2)[C@@H](C)CN([C@@H](C)CO)C3=O)cc1	-8.2	-1.8	0.0437	100.8*
C=C(C)C(=O)O[C@H]1[C@H]2C(=C)C(=O)O[C@@H]2C[C@@H](C)[C@@H]2O[C@@H]2C(=O)[C@](C)(O)[C@@H]1OC(=O)C(=C)C	41.0	79.7*	-0.535	99.8*
Cc1ccc(S(=O)(=O)N(C)C[C@@H]2Oc3c(NC(=O)Nc4ccc(C(F)(F)F)cc4)cccc3C(=O)N([C@H](C)CO)C[C@H]2C)cc1	3.3	-0.7	-0.0824	-5.1
Cc1cc(/C=C2/SC(=O)N(C(C)C)C2=O)c(C)n1-c1ccncc1	-7.6	-4.6	9.62*	x
C[C@H](CO)N1C[C@H](C)[C@H](CN(C)S(=O)(=O)c2ccc(Cl)cc2)Oc2ccc(NC(=O)Nc3ccc(C(F)(F)F)cc3)cc2CC1=O	50.0	x	0.634	72.4*
C[C@@H]1CN([C@H](C)CO)C(=O)c2cc(NC(=O)C3CC3)ccc2O[C@H]1CN(C)S(=O)(=O)c1ccc(F)cc1	4.3	0.3	0.868	x
COc1ccc(NC(=O)C2CCC(Cn3c(=S)[nH]c4ccsc4c3=O)CC2)cc1 (stereo unspecified)	x	-0.1	x	x
C[C@H](CO)N1C[C@H](C)[C@@H](CN(C)Cc2ccc(C(=O)O)cc2)Oc2c(NS(C)(=O)=O)cccc2C1=O	-10.9	5.7	0.00476	-22.6
Cc1ccc(N=Cc2cc3ccccc3nc2Cl)cc1Cl	16.4	1.3	0.135	88.6*
NS(=O)(=O)c1ccc(NC(=O)COC(=O)c2cccc(N3C(=O)CCC3=O)c2)cc1	x	-0.5	x	x
C[C@@H]1CN([C@H](C)CO)C(=O)c2cccc(NS(=O)(=O)c3ccc(F)cc3)c2O[C@@H]1CN(C)C	-4.5	-1.7	-0.25	14.6
O=C1CC(SCc2ccc(Cl)cc2)C(=O)N1c1ccc(Br)cc1 (stereo unspecified)	4.4	1.9	0.215	93.6*
Cc1cc(C(=O)Nc2cccc3c2O[C@H](CN(C)Cc2ccc(Oc4ccccc4)cc2)[C@H](C)CN([C@@H](C)CO)C3=O)n(C)n1	-15.8	4.1	-0.368	-19.9
Cc1ccc(S(=O)(=O)N(C)C[C@@H]2Oc3c(NC(=O)c4ccncc4)cccc3C(=O)N([C@@H](C)CO)C[C@H]2C)cc1	-6.6	-3.9	-0.416	3.5
CC12CCC(CC(=O)c3ccccc3)(CC1)CC2	-37.2	1.3	0.736	x
SMILES	MITF inh	BJeLR viability	YB-1 expr inh	Shh pathway inh
CCOC(=O)c1cc(C(=O)OC)c(C)nc1SCC(=O)OC	x	-5.0	x	x
C[C@@H]1CN([C@H](C)CO)C(=O)Cc2cc(NC(=O)Nc3ccc(C(F)(F)F)cc3)ccc2O[C@@H]1CN(C)S(=O)(=O)c1ccc(Cl)cc1	16.0	x	0.117	-2.5
COc1ccc(CN(C)C[C@H]2Oc3ccc(NC(=O)Nc4cccc5ccccc45)cc3CC(=O)N([C@@H](C)CO)C[C@H]2C)cc1	4.4	x	0.256	-0.7
COc1ccc(NC(=O)CCc2nc(-c3ccccc3)no2)cc1	-20.9	x	x	x
Cc1ccc(S(=O)(=O)N(C)C[C@@H]2Oc3c(NC(=O)Nc4ccc(C(F)(F)F)cc4)cccc3C(=O)N([C@@H](C)CO)C[C@@H]2C)cc1	-1.0	-0.1	0.197	93.4*
CC1CCC(C(C)C)C(NC(=S)Nc2cccc(F)c2)C1 (stereo unspecified)	66.1	1.0	-0.217	101.8*
COc1ccc(CN(C)C[C@@H]2Oc3ccc(NC(=O)Nc4cccc5ccccc45)cc3CC(=O)N([C@@H](C)CO)C[C@@H]2C)cc1	-7.9	x	0.113	68.6*
CC1=CC2OC3[C@H](O)C[C@](C)([C@@]2(CO)CC1=O)[C@]31CO1 (stereo partly specified)	46.9	37.5	-0.488	95.0*
C[C@@H]1CN([C@H](C)CO)C(=O)Cc2cc(NC(=O)C3CCCCC3)ccc2O[C@@H]1CN(C)Cc1ccc(Oc2ccccc2)cc1	38.9	x	0.11	69.7*
Cc1cc(C(=O)Nc2cccc3c2O[C@H](CN(C)C(=O)Nc2c(C)noc2C)[C@@H](C)CN([C@H](C)CO)C3=O)n(C)n1	-17.3	0.3	0.453	-78.6
CC(C)NC(=O)Nc1ccc2c(c1)CC(=O)N([C@H](C)CO)C[C@@H](C)[C@H](CN(C)C(=O)Nc1ccc(F)cc1)O2	-8.2	x	-0.151	-8.5
COc1cc(OC)c(/C=N/NC(=O)c2cccc(C(=O)NO)c2)c(OC)c1	x	x	-0.634	x
C[C@H]1CN([C@@H](C)CO)C(=O)c2cccc(NC(=O)Nc3ccc(C(F)(F)F)cc3)c2O[C@H]1CN(C)S(=O)(=O)c1ccc(Cl)cc1	-3.1	0.5	0.036	104.9*
O[C@H]1[C@H]2c3cc4c(cc3CN3CCC(=C[C@@H]1O)[C@H]23)OCO4	62.4	63.2*	0.0701	83.1*
C[C@H](CO)N1C[C@H](C)[C@H](CN(C)S(=O)(=O)c2ccc(Cl)cc2)Oc2c(NC(=O)Nc3ccc(C(F)(F)F)cc3)cccc2C1=O	9.7	0.6	0.0114	99.8*
CC1CC[C@@]2(OC1)O[C@H]1CC3C4CC=C5C[C@@H](O[C@@H]6O[C@H](CO)[C@@H](O[C@@H]7O[C@@H](C)[C@H](O)[C@@H](O)[C@H]7O)[C@H](O)[C@H]6O[C@@H]6O[C@@H](C)[C@H](O)[C@@H](O)[C@H]6O)CC[C@]5(C)C4CC[C@]3(C)[C@@]1(O)[C@@H]2C (stereo partly specified)	74.1	92.0*	1.96	79.6*
C=C1C(=O)O[C@@H]2[C@H]3O[C@]3(C)CCC=C(C)CC[C@@H]12	93.1*	17.1	-0.063	82.1*
CC1(C)Cc2ccccc2C(CSc2nc3c(c(C(F)(F)F)n2)CCCC3)=N1	x	-5.4	x	x
N/C(CS(=O)(=O)Cc1ccc(F)cc1)=N\O	x	-2.3	x	x
COc1ccc(S(=O)(=O)N(C)C[C@H]2Oc3c(NC(=O)c4nc5ccccc5s4)cccc3C(=O)N([C@@H](C)CO)C[C@H]2C)cc1	1.1	-3.4	7.87*	-16.8
C[C@@H]1CN([C@H](C)CO)C(=O)Cc2cc(NC(=O)Cc3cn(C)c4ccccc34)ccc2O[C@@H]1CN(C)Cc1ccc(Cl)c(Cl)c1	20.1	x	-0.0455	-15.7
COC(=O)c1ccccc1N(C)C(=O)c1cccc(S(=O)(=O)N2CCCCC2)c1	x	-2.2	x	x
